Test results: PubChem BioAssay (NCI)
About 83,000 compounds went through this panel and 20% of them were active in at least one assay; those are over-represented in the sample as a whole.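 Compound tested at a single concentration for 48 hours in 96-well plates; a percent growth value below 10 was scored as active.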 Unmarked numbers belong to inactive results. Activity calls are given as the source filed them.

Experiments:
Test in all cases: NCI-60 one-dose screen, 48 h (100 = growth as untreated, 0 = no growth, -100 = all killed)
Details in all cases: 10 µM unless noted
NCI-H23 lung = system: NCI-H23 lung
NCI-H226 lung = system: NCI-H226 lung
NCI-H322M lung = system: NCI-H322M lung
HOP-62 NSCLC = system: HOP-62 NSCLC
NCI-H460 lung = system: NCI-H460 lung
HOP-92 NSCLC = system: HOP-92 NSCLC
NCI-H522 lung = system: NCI-H522 lung
A549/ATCC NSCLC = system: A549/ATCC NSCLC
786-0 renal = system: 786-0 renal
COLO 205 colon = system: COLO 205 colon

Compound | growth (NCI-H23 lung) | growth (NCI-H226 lung) | growth (NCI-H322M lung) | growth (HOP-62 NSCLC) | growth (NCI-H460 lung) | growth (HOP-92 NSCLC) | growth (NCI-H522 lung) | growth (A549/ATCC NSCLC) | growth (786-0 renal) | growth (COLO 205 colon)
Cc1ccc(N(C(=O)CCc2c[nH]c3ccccc23)[C@H](C(=O)Nc2ccc(Cl)cc2)c2cccc([N+](=O)[O-])c2)cc1 | 92.8% | 74.9% | 79.1% | 68% | 98.2% | 75.9% | 64.2% | 73.8% | 90.5% | 95%
COc1ccc2[nH]c(O)c(/C=c3/cc4c(c(-c5cc(OC)c(OC)c(OC)c5)n3)=Nc3ccccc3-4)c2c1 | 50.7% | 67.1% | 92.6% | 86.2% | 71.6% | 39.8% | 50.4% | 72.5% | 67.1% | 59.4%
O=c1[nH][n+](-c2ccc(Cl)cc2)no1 | 91.6% | 87.2% | 75.6% | 82.7% | 44.1% | 95.1% | 59.2% | 62.1% | 61.2% | 77.9%
COc1cc(N=Nc2cc(Cc3ccc(N(C)C)cc3)c(N)cc2N(C)C)c2ncccc2c1 | 1.24% (active) | 19.4% | 11% | 20% | -60.2% (active) | -8.54% (active) | -5.05% (active) | -45.9% (active) | -88.9% (active) | -33.7% (active)
CC(CN1CCCCC1)C(=O)c1ccccc1 (stereo not given) | 101% | 103% | 102% | 103% | 105% | 79% | -57.1% (active) | 98% | 105% | 108%
COc1ccc(-c2csc(C3=C(O)CN(C(C)C)C3=N)n2)cc1OC | 101% | 84.4% | 91.6% | 87% | 120% | 43% | 89.1% | 88.7% | 89.7% | 128%
CN(C)CCCn1c(=O)c2ccccc2c2ccccc21 | 76.8% | 87.6% | 98.5% | 80.1% | 66.5% | 45.5% | 53.1% | 87.2% | 68.4% | 55%
Cc1ccc(-c2cc(-c3cccnc3)[nH]c(=O)c2C#N)cc1 | 103% | 99.2% | 103% | 107% | 107% | 97.9% | 94% | 102% | 101% | 118%
CCC1(C2CCCC2)NC(=O)NC1=O (stereo not given) | 93.5% | 101% | 106% | 115% | 102% | 78.1% | 103% | 104% | 94.1% | 108%
Cc1cc(C)c2c(-c3nnc(N)s3)cc(=O)oc2c1 | 96.3% | 100% | 99% | 111% | 103% | 115% | 101% | 104% | 99.4% | 116%
COc1ccc(C(=NN=C(N)N)c2ccc(OC)cc2)cc1 | 41.3% | 50.3% | 49% | 36.6% | 29.8% | 3.59% (active) | 34% | 46.1% | 45.4% | -7.03% (active)
COc1ccc2c(c1)[nH]c(=O)c1c3cccnc3cn21 | 36.6% | 66.3% | 85.8% | 38.4% | 1.71% (active) | 73.5% | 12% | 13% | 25.7% | -45.4% (active)
Cc1ccc(NCCN(C)C)c2c(=O)c3ccccc3sc12 | 40.5% | 32.3% | 53.5% | 36.2% | -14.5% (active) | 30.4% | 16.8% | 7.25% (active) | 24.2% | -53.5% (active)
COc1cc(OC)cc(C2CC(=O)Nc3c2c(C)nn3-c2nc3ccccc3[nH]2)c1 (stereo not given) | 5.52% (active) | 36.5% | 59.9% | -44.2% (active) | 5.89% (active) | 0.274% (active) | 3.99% (active) | 15.2% | 25.4% | 51.4%
COc1ccc(-c2nc(SCC(=O)Nc3nc(-c4ccccc4)cs3)[nH]c(=O)c2C#N)cc1 | 88.3% | 85% | 90.7% | 82.4% | 114% | 81.5% | 84% | 104% | 100% | 112%
O=[N+]([O-])c1ccc(Sc2cccc[n+]2[O-])c2nonc12 | 73.2% | 102% | 104% | 101% | 56.8% | 96.4% | -70.8% (active) | 59% | 92.6% | -67.3% (active)
CCCCCCCCCOc1c(OC)cc(C2CC(=O)Nc3c2c(C)nn3-c2nc3ccccc3[nH]2)cc1OC (stereo not given) | -50% (active) | -61.6% (active) | -58.1% (active) | -32.9% (active) | -23.4% (active) | -23.4% (active) | -65.2% (active) | -56% (active) | -70.7% (active) | 3.77% (active)
O=C1Nc2ccccc2/C1=C/c1cn(C(=O)c2c(Cl)cccc2Cl)c2ccccc12 | 56.9% | 48.2% | 90.4% | 88.8% | 71.2% | 49.1% | 55.3% | 36.7% | 57.1% | 41.7%
CC(=O)n1c(-c2ccc(Cl)cc2)nc2c(c1=O)C(c1ccc(Cl)cc1)c1sc3c(Cl)cccc3c1O2 (stereo not given) | -0.859% (active) | 9.2% (active) | 16.7% | 7.03% (active) | -30.4% (active) | 1.47% (active) | -32.9% (active) | -63.7% (active) | -50.1% (active) | -55.9% (active)
C[C@H]1[C@H]2[C@H]3CC[C@@H]4[C@@]5(C)C/C(=C/c6cccnc6)C(=O)C(C)(C)[C@@H]5CC[C@@]4(C)[C@]3(C)CC[C@]23CO[C@]1(C)[C@@H](C(=O)/C=C\c1cccnc1)C3 | -48.7% (active) | -13.5% (active) | 46.4% | -13.6% (active) | -45.3% (active) | -20% (active) | -34.4% (active) | -24.6% (active) | -39% (active) | -56.8% (active)
c1ccc(-c2nc([P+](c3ccccc3)(c3ccccc3)c3ccccc3)c(N3CCOCC3)o2)cc1 | 2.61% (active) | 34.7% | 21% | -2.79% (active) | 10.1% | -21.4% (active) | -3.16% (active) | 15.4% | 27.3% | -64.5% (active)
C[C@H](NC(=O)[C@@H]1CSSC[C@@H](NC(=O)c2nc3ccccc3cc2O)C(=O)NCC(=O)N1C)c1ccccc1 | 38.6% | 60.5% | 76.7% | 66.6% | 6.55% (active) | 51.6% | 24.7% | 42.9% | -37.2% (active) | -63.7% (active)
OC(COc1ccccc1Cl)COc1ccccc1Cl | 94.1% | 95.3% | 110% | 117% | 107% | 102% | 88.3% | 93.2% | 103% | 112%
NC(=N\N=C/c1cccc([N+](=O)[O-])c1)/C(N)=N\N=C/c1cccc([N+](=O)[O-])c1 | 78.4% | 64% | 110% | 10.6% | -21.5% (active) | 73.9% | 66.9% | 15.6% | 109% | 19.4%
O=C1Nc2ccc(F)cc2C12Nc1cc(Cl)ccc1S2 (stereo not given) | 80.1% | 108% | 84.6% | 111% | 89.5% | -5.66% (active) | 90.9% | 94.9% | 105% | 112%
COc1cc(CCC[P+](c2ccccc2)(c2ccccc2)c2ccccc2)cc2c1OCO2 | 19.1% | 55.5% | 79.4% | 92.3% | 37.9% | 25.3% | 13.2% | 73.2% | 63.9% | 3.37% (active)
